According to PubChem BioAssay (NCATS):

assay: qHTS profiling of the MIPE4 collection as inhibitors of Plasmodium falciparum (DD2) proliferation (Rep 2) (AID 743346); conditions: P. falciparum Dd2 in erythrocytes, SYBR Green DNA, 72 h; at 28.5 µM unless noted
Excerpt: Plasmodium falciparum is a virulent malarial parasite that kills 1-2 million people worldwide each year. Transmitted by mosquitoes, the sporozoite form of the parasite enters the blood stream to infect hepatocytes, where they become merozoites that infect red blood cells (erythrocytes). Within erythrocytes, merozoites begin a […] cycle of growth and division, after which the parasite is released to infect new red blood cells. Gametocytes, which form within erythrocytes as well, circulate in the bloodstream and are ingested by the mosquito, thereby completing the life cycle. To profile malarial isolates for differential chemical responses and to identify inhibitors of malarial growth, an assay that measures P. falciparum growth and replication within erythrocytes was employed. This assay uses a DNA binding fluorescent dye (SYBR Green) to detect parasite DNA following cell lysis. Because mature erythrocytes lack DNA, only Plasmodium-derived DNA is detected.
The SYBR Green viability assay was adapted from a method described previously (Plouffe et al., 2008). For screening 3 ul culture medium was dispensed into 1536 well black clear bottom plates (Aurora Biotechnologies) using a Multidrop Combi (Thermo Fisher Scientific Inc.), 23 nL compounds in DMSO were added by a pin tool (Kalypsys), and 5 ul of erythrocytes infected with P. falciparum (0.3% parasitemia, 2.5% hematocrit final concentration) were added. The plates were incubated at 37 C in a humidified incubator in 5% CO2 for 72 h, and 2 ul lysis buffer (20 mM Tris HCl, 10 mM EDTA, 0.16% saponin, 1.6% triton X, 10X SYBR Green I supplied as 10,000X […] by Invitrogen) was added to each well. The plates were mixed for 25 sec with gentle shaking and incubated overnight at room temperature in the dark. The following morning, fluorescence intensity at 485(14) nm excitation and 535(25) nm emission wavelengths was measured on an EnVision (Perkin Elmer) plate reader. Plate reads were normalized relative to the control inhibitor (0.29 uM artemisinin) and vehicle (DMSO) wells present on each plate and then corrected by an algorithm using vehicle-only control plates at the beginning and end of the compound plate stack.

Compound | parasite growth, % of control (lower = inhibition)
CNC[C@@H](O)[C@@H](O)[C@H](O)[C@H](O)CO | 82.7%
CCCCc1ccc2nc(NC(=O)OC)[nH]c2c1 | 56.6%
CNC[C@H](O)c1ccc(O)c(O)c1 | 51.2% [at 57.5 µM]
Nc1cc(C(Cl)=C(Cl)Cl)c(S(N)(=O)=O)cc1S(N)(=O)=O | 142%
NNc1nncc2ccccc12 | 116%
Cc1cc(Cl)ccc1OCCCC(=O)NO | 42.1%
CCN(CC)CCOc1ccc(Nc2ncc3cc(-c4c(Cl)cccc4Cl)c(=O)n(C)c3n2)cc1 | 10.6%
Clc1ccc(C(Cn2ccnc2)OCc2ccsc2Cl)c(Cl)c1 (stereo not given) | 15.9%
O=C(O)CCNC(=O)c1ccc(N=Nc2ccc(O)c(C(=O)O)c2)cc1 | 88.5%
COC(=O)N[C@H](C(=O)N[C@@H](Cc1ccccc1)[C@@H](O)CN(Cc1ccc(-c2ccccn2)cc1)NC(=O)[C@@H](NC(=O)OC)C(C)(C)C)C(C)(C)C | 34.6%
C[C@@H](N)C1CCC(C(=O)Nc2ccncc2)CC1 (stereo not given in full) | 78.9%
Cc1ccc(NC(=O)c2ccc(CN3CCN(C)CC3)cc2)cc1Nc1nccc(-c2cccnc2)n1 | 24.1%
CCCCCCCCCCCCCCCCCCCCCCO | 137%
Nc1ccc(S(N)(=O)=O)cc1 | 95.9%
C[C@]12CCC(=O)C=C1CC[C@@H]1[C@H]2[C@@H](O)C[C@@]2(C)[C@H]1CC[C@]2(O)C(=O)CO | 74.9%
Cc1ccc(C)c(OCCCC(C)(C)C(=O)O)c1 | 8.19%
C[C@H](Cc1ccc(O)c(O)c1)[C@@H](C)Cc1ccc(O)c(O)c1 | 16.4%
CCCc1cc(=O)[nH]c(=S)[nH]1 | 78.2%
C[Se]CCC(N)C(=O)O (stereo not given) | 135% [at 57.5 µM]
NCCCCNCCCN | 90.4%

Compound | parasite growth, % of control (lower = inhibition)
CCOC(=O)C1=C(O)C(=O)N(Cc2ccccc2)C1 | 91%
CC[C@]1(O)C[C@H]2CN(CCc3c([nH]c4ccccc34)[C@@](C(=O)OC)(c3cc4c(cc3OC)N(C=O)[C@H]3[C@@](O)(C(=O)OC)[C@H](OC(C)=O)[C@]5(CC)C=CCN6CC[C@]43[C@@H]65)C2)C1 | 19.1%
O=C(c1ccccc1)c1ccc2n1CCC2C(=O)O (stereo not given) | 121%
CCN(CCO)CCCC(C)Nc1ccnc2cc(Cl)ccc12 (stereo not given) | 15.4%
CC(=O)NC[C@H]1CN(c2ccc(N3CCOCC3)c(F)c2)C(=O)O1 | 51.6%
Cc1cccc(C)c1OCC(=O)N[C@@H](Cc1ccccc1)[C@@H](O)C[C@H](Cc1ccccc1)NC(=O)[C@H](C(C)C)N1CCCNC1=O | 16.3%
Cc1c(C(=O)NN2CCCCC2)nn(-c2ccc(Cl)cc2Cl)c1-c1ccc(Cl)cc1 | 17.7%
c1ccc2[nH]c(-c3cscn3)nc2c1 | 33.5%
Clc1ccc(C(Cn2ccnc2)OCc2ccc(Sc3ccccc3)cc2)c(Cl)c1 (stereo not given) | 18.3%
Cc1cc(C2CCCCC2)n(O)c(=O)c1 | 17.5%
CCC1=C(C)CN(C(=O)NCCc2ccc(S(=O)(=O)NC(=O)NC3CCC(C)CC3)cc2)C1=O (stereo not given) | 85.1%
O=P(O)(O)C(O)(Cn1ccnc1)P(=O)(O)O | 94.2% [at 9.64 µM]
COc1cc(OC)c(C(=O)CCCN2CCCC2)c(OC)c1 | 38.2%
S=c1nc[nH]c2nc[nH]c12 | 6.58%
CCOc1cc(CC(=O)N[C@@H](CC(C)C)c2ccccc2N2CCCCC2)ccc1C(=O)O | 91.4%
CCN(CC)CCOc1ccc(Cc2ccccc2)cc1 | 36.4%
Nc1nc(N)c(N=O)c(OCC2CCCCC2)n1 | 32.9%
CN(C)c1ccc(O)c2c1C[C@H]1C[C@H]3[C@H](N(C)C)C(=O)C(C(N)=O)=C(O)[C@@]3(O)C(=O)C1=C2O | 6.85%
O=Nc1c(-c2c(O)[nH]c3cc(Br)ccc23)[nH]c2ccccc12 | 3.69%
COc1cc2nc(N3CCN(C(=O)C4CCCO4)CC3)nc(N)c2cc1OC (stereo not given) | 46.2%
